# Results filed as inconclusive are left out. Activity calls are given as the source filed them. The call rests on the fitted dose curve; in most records, active means well fitted inhibition curve with a large enough effect; inconclusive means small, poorly fitted or top-dose-only effect; inactive means no such curve, though single readings can be large or run the other way.
# Assay: qHTS to identify inhibitors of the type 1 interferon - major histocompatibility complex class I in skeletal muscle: Secondary screen by immunofluorescence; further: nearly all actives have a fitted effect of over 70% in size
# Conditions: C25cl48 myoblasts, IFN-b induced HLA-ABC immunofluorescence, 24 h; series mostly up to 49.8 µM
# Summary of the method: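 HLA-ABC immunofluorescence, with nuclear and cell-body stains, was quantified by laser scanning cytometry. Read-out followed 24 h of IFN-beta (4.0 ng/ml) stimulation of C25cl48 human myoblasts with compounds titrated 1:3 over 11 points from 50 uM, with ruxolitinib as inhibitor control.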
# Potency means the concentration at half of the fitted maximal effect.
row,SMILES,Potency
1,COc1ccc(CNc2nc(N(CCO)CCO)nc3c2ncn3C(C)C)cc1,8140 nM (active)
2,CC(C)(C)c1nc2c3cc[nH]c(=O)c3c3cc(F)ccc3c2[nH]1,514 nM (active)
3,CC(C)C[C@H](NC(=O)CNC(=O)c1cc(Cl)ccc1Cl)B1OC(=O)CC(CC(=O)O)(C(=O)O)O1 (some centres undefined),814 nM (active)
4,C[C@H](NC(=O)/C(C#N)=C/c1cccc(Br)n1)c1ccccc1,20500 nM (active)
5,Cc1[nH]nc2ccc(-c3cncc(OC[C@@H](N)Cc4ccccc4)c3)cc12,726 nM (active)
6,Cn1cc(-c2ccc(-c3cncc(Cl)c3N3CCC4(CCNC4=O)CC3)cc2)cn1,inactive
7,CN1CC[C@H](c2c(O)cc(O)c3c(=O)cc(-c4ccccc4Cl)oc23)[C@H](O)C1,102 nM (active)
8,CC(C)c1cc(CNc2nc(Nc3cc(C4CC4)[nH]n3)cc(N3CCN(C)CC3)n2)on1,4580 nM (active)
9,CCOc1cc2ncc(C#N)c(Nc3ccc(F)c(Cl)c3)c2cc1NC(=O)/C=C/CN(C)C,4580 nM (active)
10,CCCCC(=O)OCC(=O)[C@H]1[C@H](C)C[C@H]2[C@@H]3C[C@H](F)C4=CC(=O)C=C[C@]4(C)[C@@]3(F)[C@@H](O)C[C@@]21C,inactive
11,COc1ccc(-c2ccc3ncc4c(c3c2)n(-c2ccc(N3CCNCC3)c(C(F)(F)F)c2)c(=O)n4C)cn1,258 nM (active)
12,CC(C)c1c(-c2ccccc2)nc2c(C#N)c[nH]n2c1=O,inactive
13,CC1(C)CC(=O)c2c(C(F)(F)F)nn(-c3ccc(C(N)=O)c(NC4CCC(O)CC4)c3)c2C1 (centres undefined),32.4 nM (active)
14,C#Cc1cccc(Nc2ncnc3cc(OC)c(OCCCCCCC(=O)NO)cc23)c1,289 nM (active)
15,CCCOc1ccc2nc(NC(=O)OC)[nH]c2c1,inactive
16,COC(=O)C[C@](O)(CCCC(C)(C)O)C(=O)O[C@@H]1C(OC)=C[C@]23CCCN2CCc2cc4c(cc2[C@H]13)OCO4,28.9 nM (active)
17,Cc1ccc(C(=O)Nc2ccc(CN3CCN(C)CC3)c(C(F)(F)F)c2)cc1C#Cc1cnc2[nH]ncc2c1,726 nM (active)
18,CCc1cc(C(N)=O)ccc1-n1nc(C(C)C)c2c(-n3cnc(-c4cnn(C)c4)c3)ccnc21,258 nM (active)
19,O=C(/C=C/C#Cc1cccc(NS(=O)(=O)c2ccccc2)c1)NO,1450 nM (active)
20,CN(c1ncccc1CNc1nc(Nc2ccc3c(c2)CC(=O)N3)ncc1C(F)(F)F)S(C)(=O)=O,5760 nM (active)
21,C=CC(=O)N1CCc2ccc(-n3c(=O)ccc4cnc5ccc(-c6cnn(C)c6)cc5c43)cc21,2890 nM (active)
22,COc1cccc2c1C(=O)c1c(O)c3c(c(O)c1C2=O)C[C@@](O)(C(=O)CO)C[C@@H]3O[C@H]1C[C@H](N)[C@H](OC2CCCCO2)[C@H](C)O1 (some centres undefined),5140 nM (active)
23,Cc1sc2c(c1C)C(c1ccc(Cl)cc1)=N[C@@H](CC(=O)Nc1ccc(OCCOCCOCCOCCNc3cccc4c3C(=O)N(C3CCC(=O)NC3=O)C4=O)cc1)c1nnc(C)n1-2 (some centres undefined),91.4 nM (active)
24,C[C@]12C=CC(=O)C=C1CC[C@H]1[C@@H]3C[C@@H](O)[C@](O)(C(=O)CO)[C@@]3(C)C[C@H](O)[C@@]12F,inactive
